The results in this text go back to PubChem BioAssay AID1851 (National Center for Advancing Translational Sciences (NCATS), 2009).

Where “and” joins values, the source holds several entries; their conditions need not be identical. Equal entries are not always repeated. Hit rate of the full screen: of about 16,000 compounds, about 5,800 (36%) were called active. Roughly 23% stayed inconclusive and do not appear here. Some of the results follow. Unmarked numbers belong to inactive results. The call rests on the fitted dose curve; in most records, active means well fitted curve in the direction sought with a large enough effect; inconclusive means small, poorly fitted or top-dose-only effect, or effect the other way; inactive means no such curve, though single readings can be large or run the other way.
On the % scale 0 is the no-effect control and ±100 the full control effect.

Sequence of Cytochrome P450 2C19 (Homo sapiens) (P33261 whole entry, looked up): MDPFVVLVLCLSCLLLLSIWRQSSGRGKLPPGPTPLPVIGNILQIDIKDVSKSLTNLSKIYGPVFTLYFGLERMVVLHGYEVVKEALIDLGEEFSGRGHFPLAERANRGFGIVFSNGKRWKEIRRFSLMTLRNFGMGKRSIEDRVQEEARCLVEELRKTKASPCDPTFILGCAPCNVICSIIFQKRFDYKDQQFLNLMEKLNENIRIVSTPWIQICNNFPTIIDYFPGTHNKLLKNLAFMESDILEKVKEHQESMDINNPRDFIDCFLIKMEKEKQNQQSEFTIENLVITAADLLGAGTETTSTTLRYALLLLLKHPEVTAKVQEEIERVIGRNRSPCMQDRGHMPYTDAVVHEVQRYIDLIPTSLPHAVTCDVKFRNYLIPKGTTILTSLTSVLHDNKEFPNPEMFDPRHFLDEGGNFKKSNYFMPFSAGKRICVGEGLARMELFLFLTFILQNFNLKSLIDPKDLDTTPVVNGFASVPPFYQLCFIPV

The experiment has as its target Cytochrome P450 2C19 (Homo sapiens) (UniProt P33261). The experiment in a line: Cytochrome panel assay with activity outcomes. The conditions noted are these: recombinant CYP, pro-luciferin dealkylation, luminescence, p450-cyp2c19; series mostly up to 57.1 µM; activity, negative = inhibition: at the top concentration.
Take `CN1CCN(C(c2ccccc2)c2ccccc2)CC1`: the activity, negative = inhibition was -8.64% [at 25.6 µM]. The same measure, in the same setting: to `COc1cccc(NC(=O)Cc2c(C(=O)O)[nH]c3ccccc23)c1` belongs -10.4%. As to `Fc1ccc(SCCc2ccncc2)cc1`, the half-maximal activity concentration (AC50) was 0.447 µM (active). As to `COc1cccc([C@@H]2Oc3ccc(OC)cc3/C(=N/O[C@@H](C)c3cn([C@H]4COC[C@H]4O)nn3)[C@@H]2O)c1`, the activity, negative = inhibition is -35.4% [at 11.4 µM]. `CCOc1ccc(-n2ccnc2SCC(=O)Nc2nnc(CC)s2)cc1`: the AC50 is 8.91 µM (active). Take `COc1ncc2nc(-c3cc(F)cc(F)c3)c(=O)n(-c3ccccc3)c2n1`: the “activity, negative = inhibition” value was -6.54%. `c1cncc(-c2cc(-c3cc(-c4cccnc4)n[nH]3)[nH]n2)c1`: the activity, negative = inhibition is -4.18% [at 11.4 µM]. Consider `CN(C)c1nc(N)c(C(=O)N=C(N)N)nc1Cl`, for which the “activity, negative = inhibition” value is -3.58%. Consider `CC(C)CCNC1=NCCCCC1`, for which the “activity, negative = inhibition” value is -8.88%.

Consider `CCOC(=O)C1(S(=O)(=O)c2ccc(Cl)cc2)CCN(Cc2ccc(Cl)cc2)CC1`, for which the AC50 was 2.24 µM (active). `Nc1cccc(OCc2nc(N)nc(N)c2-c2ccc(Cl)cc2)c1`: the activity, negative = inhibition was -6.77% [at 11.4 µM]. `O=C1C2[C@@H](c3ccccc3)N[C@@H](c3ccccc3)C1[C@H](c1ccccc1)N[C@H]2c1ccccc1`: the activity, negative = inhibition is -2.21% [at 11.4 µM]. Consider `COc1ccc(-c2cc(=O)c3c(O)cc(O)cc3o2)cc1`, for which the AC50 is 1 µM (active). With `Cc1ccc(C(=O)c2ccc(CC(=O)O)n2C)cc1`, the activity, negative = inhibition is -10.5% [at 25.6 µM]. As for `CN1CCC(n2[nH]c(-c3ccccc3)c(Cc3ccccc3)c2=O)CC1`, the activity, negative = inhibition is -29.5% [at 11.4 µM].

For the compound `C/C(CCN1CCCc2nc(C)c(C)cc21)=N\O[C@@H](C)CN1CCCCc2nc(C)c(C)cc21`, the activity, negative = inhibition was 9.26% [at 11.4 µM].

Consider `O=C(O)CCc1ccc(-c2ccc(Cl)cc2)n1CCC(=O)O`, for which the “activity, negative = inhibition” value is -23.8%. `COc1cccc2cc3c(=O)oc4ccccc4c3nc12`: the AC50 is 3.98 µM (active). For the compound `CCNC(=O)c1c(NC(C)=O)sc2c1CCCC2`, the “activity, negative = inhibition” value is -12.1%. For `N[C@H](C(=O)O)c1ccc(C(=O)O)c(O)c1`, the “activity, negative = inhibition” value is 25.4%. Turning to `CO[C@H]1COC(=O)C/C=C\[C@@H](C)COC(=O)[C@@H](CCSC)NC(=O)C/C=C\[C@@H]1C`, the activity, negative = inhibition is -53.8% [at 11.4 µM] and -16.1% [at 11.4 µM]. Regarding `O=C1[C@@H]2[C@H]3[C@H](O)[C@H](O)C/C(=N/OCc4ccccc4)[C@@H]3CC[C@H]2C(=O)N1c1ccc(F)cc1F`, the “activity, negative = inhibition” value is -20.4% [at 11.4 µM]. Regarding `O=c1c(-c2cc(F)cc(F)c2)nc2cnc(N3CCOCC3)nc2n1C1CC1`, the “activity, negative = inhibition” value is 24.5%. For the compound `Cc1cccc(CNc2ccnc(-c3cccc(C#N)c3)n2)c1`, the AC50 was 2.51 µM (active). In the case of `O=C(O)c1ccccc1-c1ccccc1C(=O)Nc1ccc2c(c1)[nH]c(=O)c1ccccc12`, the activity, negative = inhibition was -24.7% [at 11.4 µM]. On to `CCC1(C)CC(CCNS(=O)(=O)c2ccc(C)cc2)(c2ccc(C)cc2)CCO1` (stereo not given), for which the AC50 is 3.98 µM (active). With `COc1ccc(NC(=S)Nc2ncccc2C)c(OC)c1`, the AC50 was 3.55 µM (active).

Take `Cc1cc(C)nc(NC(=O)/C=C/c2ccc(Cl)cc2Cl)c1`: the AC50 is 15.8 µM (active). Turning to `CN(C)CCn1nnnc1SCC1=C(C(=O)O)N2C(=O)[C@@H](NC(=O)Cc3csc(N)n3)[C@@H]2SC1`, the “activity, negative = inhibition” value was 16.7% [at 25.6 µM]. Consider `Oc1ccc(Cc2cc(Cl)cc(Cl)c2O)cc1Cl`, for which the AC50 is 1.26 µM (active). On to `Cc1cnc(CNc2ncnc3ccc(-c4ccccc4C)cc23)cn1`, for which the AC50 is 15.8 µM (active). As for `CCCCC(=O)NC(Nc1cc(C)ccn1)(C(=O)OCC)C(F)(F)F` (stereo not given), the AC50 is 1.41 µM (active). Still for that read-out and setting: to `CCC/C=C(\CCC)C(NS(=O)(=O)c1cccs1)c1ccc(C(=O)OC)cc1` (stereo not given) belongs 0.794 µM (active). `COc1cc(CNC(C)(C)CO)ccc1OCC(=O)Nc1ccc(Br)cc1`: the AC50 is 22.4 µM (active). With `Cc1cc(C)c(NC(=O)NC(=O)c2ccc(F)cc2)c(C)n1`, the “activity, negative = inhibition” value was -22.5%.

Regarding `Cc1ccccc1-c1nc(Nc2ccncc2)c2ccccc2n1`, the “activity, negative = inhibition” value is -38%. Regarding `O=C1CCCN1CC(O)CS(=O)(=O)c1ccccc1` (stereo not given), the “activity, negative = inhibition” value is -6.21%. For the compound `O=c1cnc2cnc(Oc3cccc(Cl)c3)nc2n1C1CC1`, the AC50 was 15.8 µM (active). Consider `CN(C)C(=O)c1ccc(-c2cncnc2NCc2ccccc2)cc1`, for which the “activity, negative = inhibition” value was -10.8%. Consider `COc1ccc(NC(=O)C23CC4CC(C2)CC(n2cnc(Br)n2)(C4)C3)c(C)c1`, for which the “activity, negative = inhibition” value was -20.6%. As for `CCCNC(=O)OC[C@H]1O[C@@H](CCO/N=C2/[C@H]3O[C@@H]3[C@@H](O)[C@H]3[C@H]2CCn2c(=O)n(-c4ccccc4)c(=O)n23)C=C[C@@H]1Oc1ccc(OC)cc1`, the activity, negative = inhibition was -3.58% [at 11.4 µM]. Same read-out and setting: to `Cc1ccc(S(=O)(=O)N[C@H]2COC(=O)[C@@H](Cc3ccccc3)NC(=O)[C@@H](C)COC(=O)C/C=C\[C@@H]2C)cc1` belongs 32% [at 11.4 µM]; to `OCCSCc1cc(Cl)cc(Cl)c1O`, -25.3% [at 11.4 µM].

On to `Cc1ccccc1-c1cc(Nc2ccccc2)ncn1`, for which the AC50 was 3.16 µM (active). Turning to `O=C(NC1CCCCC1)C(c1cccs1)N(C(=O)C(F)(F)F)c1ccccc1` (stereo not given), the AC50 is 1.58 µM (active). Turning to `CCOc1cc(/C=N/O)cc(Cl)c1OC`, the AC50 was 20 µM (active).

Regarding `CCc1ccc(C(C(=O)NCc2ccc(OC)cc2)N(CCOC)C(=O)Cc2cccs2)cc1` (stereo not given), the AC50 was 5.62 µM (active). Same read-out and setting: the value for `CCCN1CCC(=NNC(=O)c2ccc(Br)o2)CC1` was 25.1 µM (active); that for `N#C/C(=C\c1cn[nH]c1-c1ccccc1)C(=O)NC1CCCCCC1` was 17.8 µM (active). Still for that read-out and setting: to `CCn1c(SCC(=O)c2ccc(OC)cc2)nnc1C1CC1` belongs 11.2 µM (active).

In the case of `O=C(CCN1CCN(CC(=O)Nc2ccccc2Cl)CC1)Nc1ccccc1F`, the AC50 was 2.51 µM (active). With `N#Cc1c(-c2ccc(Cl)cc2)nc2n(c1=O)CCCS2`, the AC50 was 7.94 µM (active).

In the case of `COc1ccc(/C=C/C(=O)NCc2cn(C)nc2C)cc1COc1ccc(Br)cc1`, the AC50 is 3.98 µM (active).

Turning to `C[N+](C)(CCCCCC[N+](C)(C)CCCN1C(=O)c2cccc3cccc(c23)C1=O)CCCN1C(=O)c2cccc3cccc(c23)C1=O`, the “activity, negative = inhibition” value is -15.3%. For the compound `COc1cccc(C2C3=C(CC(C)(C)CC3=O)OC(N)=C2[N+](=O)[O-])c1` (stereo not given), the AC50 was 8.91 µM (active). Same read-out and setting: the value for `Nc1nnc(SCCOc2cccc(Br)c2)s1` was 3.98 µM (active).

As to `Cn1c(=O)c2[nH]c(SCCN3CCOCC3)nc2n(C)c1=S`, the activity, negative = inhibition is -14.1% [at 11.4 µM].

`CCOC(=O)n1c(=O)n(Cc2ccccc2Cl)c2ccccc21`: the AC50 was 0.282 µM (active).

Take `COc1ccc2[nH]cc(CCNc3ccnc(-c4cccc(NS(C)(=O)=O)c4)n3)c2c1`: the AC50 is 10 µM (active). In the case of `COC(=O)c1cc(-c2ccccc2)sc1NC(=O)CN1C(=O)c2ccccc2C1=O`, the AC50 was 7.08 µM (active).
